Rows were chosen to be rich in hits. Some 7.5% of all compounds tested hit in one or more screens of this group.
KinaseGlo FLuc = counter-screen: inhibitors of Kinase-Glo firefly luciferase; hit rate 0.28% among 200,000; Q27757; Kinase-Glo luciferase, ATP luminescence, 8 min; Potency, µM (series often up to 38.3 µM), inactives show at the highest dose activity change, negative = inhibition, actives largely listed as inhibitors; further: on the % scale 0 is the no-effect control and ±100 the full control effect; nearly all actives have a fitted effect of over 60% in size
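Compound is pinned into ATP-containing buffer (10 uM ATP, imidazole pH 7.2, 7 mM MgCl2). Kinase-Glo luciferase reagent is then added. Light output is recorded following an 8-min room-temperature incubation.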
NPC1 prom act = activates the NPC1 promoter; Huh7 NPC1 promoter luciferase reporter, 24 h; Potency, µM (highest dose often 9.22 µM), for inactives: at the highest dose activation, hits mostly activators; hit rate 2.4% among 320,000; further: % of control where 0% means no effect; nearly all actives have a fitted effect of over 60% in size
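Luciferase expression driven by the NPC1 promoter was measured in stably transfected Huh7 cells after a 24 h compound incubation, using a luciferase reagent and a luminescence read.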
ELG1 genotoxic = inducers of genotoxicity in HEK293T ELG1-luciferase cells; HEK293T ELG1-luciferase reporter, luminescence, 16 h; Potency, µM (top dose mostly 46 µM), without a hit: top-dose activity change, positive = activation, actives largely listed as activators; hit rate 1.3% among 330,000; AID 504466; further: % of control where 0% means no effect; nearly all actives have a fitted effect of over 60% in size
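After overnight (16 hr) compound treatment at 37 °C, ELG1-luciferase HEK293T cells were lysed with ONE-Glo; luminescence quantified 30 min later at room temperature.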
FLuc modulator = counter-screen for miR-21 project: firefly luciferase inhibitors or activators | P08659 | purified FLuc, Km substrates, luminescence inhibition | Potency, µM (series often up to 57.5 µM), inactives show at the top dose activity change, negative = inhibition, hits mostly inhibitors | hit rate 6.9% among 360,000 | AID 588342;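 further: plate controls were vehicle for no effect and reference inhibitor for full effect; nearly all actives have a fitted effect of over 55% in size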
Target sequence (P08659 whole entry, looked up): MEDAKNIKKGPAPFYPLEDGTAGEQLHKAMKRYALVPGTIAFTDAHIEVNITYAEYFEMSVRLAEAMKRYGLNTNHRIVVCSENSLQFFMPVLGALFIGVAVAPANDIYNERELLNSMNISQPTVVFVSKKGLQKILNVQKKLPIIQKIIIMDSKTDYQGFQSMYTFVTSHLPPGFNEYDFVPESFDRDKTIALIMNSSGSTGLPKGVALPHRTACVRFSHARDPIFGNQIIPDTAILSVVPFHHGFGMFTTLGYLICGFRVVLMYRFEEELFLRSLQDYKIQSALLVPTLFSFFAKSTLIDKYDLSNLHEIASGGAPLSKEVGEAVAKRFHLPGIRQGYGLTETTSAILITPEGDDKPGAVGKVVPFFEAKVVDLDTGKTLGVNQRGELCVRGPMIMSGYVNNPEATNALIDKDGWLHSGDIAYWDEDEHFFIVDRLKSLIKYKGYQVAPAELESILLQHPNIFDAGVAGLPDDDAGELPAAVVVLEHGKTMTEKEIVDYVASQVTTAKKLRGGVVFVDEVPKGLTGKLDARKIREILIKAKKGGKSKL
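Purified P. pyralis luciferase (10nM final) with 10uM D-luciferin and 10uM ATP (Km levels) in 50mM Tris acetate pH 7.5, 10mM Mg acetate, 0.01% Tween-20, 0.05% BSA; qHTS 6-point titration, ~60 µM downward; luminescence read.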
Rab9 prom act = activates the Rab9 promoter; Huh7 Rab9 promoter-luciferase reporter, luminescence, 24 h; Potency, µM (highest dose often 9.22 µM), inactives show at the top dose activation, negative = inhibition, actives largely listed as activators; hit rate 2.8% among 320,000; AID 485297; further: % of control where 0% means no effect; nearly all actives have a fitted effect of over 60% in size
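Using Huh7 cells stably transfected with Rab9 promoter–luciferase, compounds were incubated 24 h at 37 °C, 5% CO2; luciferase luminescence was read 10 min after reagent addition.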
SMN2 splice up = increases expression of the SMN2 splice variant; hit rate 2.8% among 210,000; HEK293 SMN2-luciferase splicing reporter, luminescence, 30-36 h; Potency, µM (series often up to 46.1 µM), without a hit: at the top dose activity change, positive = activation, usual class: activators; AID 1458; further: % of control where 0% means no effect; nearly all actives have a fitted effect of over 55% in size
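qHTS luciferase splicing reporter: luminescence rises when SMN2 exon 7 is included in transfected HEK293 cells. Compound exposure lasted 30-36 h at 37C, with 4.5 mM final sodium butyrate as control, followed by a ONE-Glo read.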
Numbers without * were called inactive; [ ] = dose if it differs, or a comment. The call rests on the fitted dose curve; in most records, active means well fitted curve in the direction sought with a large enough effect; inconclusive means small, poorly fitted or top-dose-only effect, or another doubt; inactive means no such curve, though single readings can be large; an effect the other way counts as inactive or inconclusive. Potency means the concentration at half of the fitted maximal effect.

What do the screens show for `COc1ccc(C(=O)NC(=S)NCCc2ccccc2)cc1`?
KinaseGlo FLuc: 1%; NPC1 prom act: 5%; ELG1 genotoxic: 13%; FLuc modulator: inconclusive; Rab9 prom act: 22%; SMN2 splice up: 28%

Results for COc1ccc(-n2c(=O)c(C)nc3cnc(N4CCNCC4)nc32)cc1 ?
KinaseGlo FLuc: 0%; SMN2 splice up: 1%

What do the screens show for `C/C=C/C(=O)N1CC2(CC(c3cccc(NC(=O)COc4ccc(Cl)cc4)c3)=NO2)C[C@@H]1C(N)=O` (stereo partly specified)?
NPC1 prom act: inconclusive; ELG1 genotoxic: -4%; FLuc modulator: 19µM*; Rab9 prom act: -6%

Results for O=C(Nc1ccc2c(c1)OCCO2)c1cccc(Cl)c1 ?
NPC1 prom act: 3.2µM*; ELG1 genotoxic: inconclusive; FLuc modulator: 3µM*; Rab9 prom act: 2µM*

What do the screens show for `C[C@@]12C(=O)OC(=O)[C@]1(C)C1CCC2O1`?
NPC1 prom act: -38%; ELG1 genotoxic: inconclusive; FLuc modulator: 0%; Rab9 prom act: -41%

How did COc1ccc(NC(=O)CN(C)C(=O)c2cc(-c3ccc(Cl)cc3)nc3ccccc23)cc1 do in these assays?
NPC1 prom act: 2%; ELG1 genotoxic: -43%; FLuc modulator: 24µM*; Rab9 prom act: -1%

What do the screens show for `Cc1ccc(OC(=O)COc2ccccc2C)c(-n2nc3ccccc3n2)c1`?
KinaseGlo FLuc: -11%; NPC1 prom act: inconclusive; ELG1 genotoxic: inconclusive; FLuc modulator: 4.8µM*; Rab9 prom act: inconclusive; SMN2 splice up: 11µM*

What do the screens show for `CCOC(=O)c1cccc(NC(=O)c2cn(-c3cccc(OC)c3)c(=O)c3ccccc23)c1`?
FLuc modulator: 2%

What do the screens show for `COC(=O)c1ccc(NC(=O)c2ccc3c(c2)OCO3)cc1`?
KinaseGlo FLuc: -4%; NPC1 prom act: 2.8µM*; ELG1 genotoxic: 6.5µM*; FLuc modulator: inconclusive; Rab9 prom act: inconclusive; SMN2 splice up: inconclusive

What do the screens show for `CC1(C)CC(=O)c2ccc(OCc3ccc([N+](=O)[O-])cc3)cc2O1`?
NPC1 prom act: 2.5µM*; ELG1 genotoxic: inconclusive; FLuc modulator: 6µM*; Rab9 prom act: 2.5µM*

What do the screens show for `COc1cccc(-c2nn(-c3ccccc3)cc2C(=O)O)c1`?
KinaseGlo FLuc: -1%; NPC1 prom act: -4%; ELG1 genotoxic: 2%; FLuc modulator: inconclusive; Rab9 prom act: -7%; SMN2 splice up: -18%

What do the screens show for `Oc1ccc(-c2nc3ccccn3c2Nc2ccc3c(c2)OCCO3)cc1`?
FLuc modulator: 19µM*; SMN2 splice up: 41%

How did O=C(c1ccco1)N1CCN(c2ccc(N3CCCCC3)nn2)CC1 do in these assays?
NPC1 prom act: inconclusive; ELG1 genotoxic: inconclusive; FLuc modulator: 24µM*; Rab9 prom act: 3.2µM*

Results for COc1ccc2[nH]c3c(c2c1)CCN1C(=O)C(CC(=O)NC/C=C(\C)CCC=C(C)C)C[C@H](C(=O)N(C(C)C)C(C)C)[C@@]31C (stereo partly specified) ?
ELG1 genotoxic: -1%

What do the screens show for `COc1ccc2nc(NC(=O)CNS(=O)(=O)c3cccs3)sc2c1`?
KinaseGlo FLuc: 1%; NPC1 prom act: 2%; ELG1 genotoxic: 1%; FLuc modulator: inconclusive; Rab9 prom act: -6%; SMN2 splice up: -5%

How did O=C(Cc1ccccc1)Nc1nc2ccccc2s1 do in these assays?
KinaseGlo FLuc: 1%; NPC1 prom act: 25%; ELG1 genotoxic: 13%; FLuc modulator: 27µM*; Rab9 prom act: 27%; SMN2 splice up: inconclusive

How did COc1ccc(-c2cc(C(=O)N3CCN(C(c4ccccc4)c4ccccc4)CC3)no2)cc1 do in these assays?
KinaseGlo FLuc: -2%; NPC1 prom act: -7%; ELG1 genotoxic: -10%; FLuc modulator: -2%; Rab9 prom act: -1%; SMN2 splice up: -30%

How did O=C(CSc1ccccc1)NC1=NCCS1 do in these assays?
NPC1 prom act: 1%; ELG1 genotoxic: 1%; FLuc modulator: 13µM*; Rab9 prom act: -3%

What do the screens show for `COc1cc(/C=N\Nc2nc(-c3ccc(C)cc3)c(NC(C)=O)s2)ccc1O`?
NPC1 prom act: -3%; ELG1 genotoxic: 2%; FLuc modulator: inconclusive; Rab9 prom act: 0%

Results for O=C(NCCc1ccccc1)c1cccs1 ?
KinaseGlo FLuc: -5%; NPC1 prom act: 2.8µM*; ELG1 genotoxic: 2.9µM*; FLuc modulator: 11µM*; Rab9 prom act: 2.8µM*; SMN2 splice up: 11µM*

How did O=c1c2sccc2nc(SCc2cc(=O)n3cc(Cl)ccc3n2)n1Cc1ccccn1 do in these assays?
KinaseGlo FLuc: 1%; NPC1 prom act: inconclusive; ELG1 genotoxic: inconclusive; FLuc modulator: -3%; Rab9 prom act: 3.5µM*; SMN2 splice up: 6%

What do the screens show for `CC(=O)N1CCC(N(C(=O)Nc2ccc(C)c(F)c2)C(C)C)CC1`?
FLuc modulator: -8%

What do the screens show for `Nc1ccc(-c2nc3ccc(N)cc3o2)cc1`?
KinaseGlo FLuc: inconclusive; NPC1 prom act: inconclusive; ELG1 genotoxic: 21µM*; FLuc modulator: 1.5µM*; Rab9 prom act: inconclusive; SMN2 splice up: inconclusive

Results for COC(=O)/C=C(\C)N=Nc1c(O)[nH]c2ccccc12 ?
NPC1 prom act: 2%; ELG1 genotoxic: 3%; FLuc modulator: 24µM*; Rab9 prom act: 0%

What do the screens show for `CCCS(=O)(=O)c1ncc(Cl)c(C(=O)N2CCN(c3ccc(OC)cc3)CC2)n1`?
FLuc modulator: 4%

How did CCOc1ccc(-c2cc(NC(=O)Nc3ccccc3C(F)(F)F)c(C(=O)OC)s2)cc1 do in these assays?
FLuc modulator: 4%; SMN2 splice up: 10%

How did O=C(/C=C/c1ccccc1)OCC(=O)c1c[nH]c2ccccc12 do in these assays?
ELG1 genotoxic: -2%

Results for O=C(O)c1cccc(-n2cccc2/C=C2/NC(=O)N(c3ccc(Cl)cc3)C2=O)c1 ?
KinaseGlo FLuc: 1%; NPC1 prom act: 3%; ELG1 genotoxic: 2%; FLuc modulator: 27µM*; Rab9 prom act: -2%; SMN2 splice up: 18%

How did Cc1cc(S(=O)(=O)N2CCOCC2)ccc1NC(=O)c1ccc(F)cc1 do in these assays?
NPC1 prom act: -4%; ELG1 genotoxic: -3%; FLuc modulator: -1%; Rab9 prom act: 2%
